Compounds without any hit were thinned out: in the full panel of roughly 83,000, 20% have a hit.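 Plates (96-well) were seeded with cells, treated with compound at one concentration, and incubated for 48 hours before percent growth was determined.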 A number with no mark means an inactive call. Calls of active or inactive are those of the source. Rule for the calls: active = growth percent below 10; inactive = the rest.
How the values were obtained:
Assay in all cases: NCI-60 one-dose screen, 48 h (100 = growth as untreated, 0 = no growth, -100 = all killed)
Details in all cases: 10 µM unless noted
[1] = tested on: NCI-H23 lung
[2] = tested on: NCI-H322M lung
[3] = tested on: HOP-62 NSCLC
[4] = tested on: NCI-H460 lung
[5] = tested on: HOP-92 NSCLC
[6] = tested on: NCI-H522 lung
[7] = tested on: A549/ATCC NSCLC
[8] = tested on: 786-0 renal
[9] = tested on: COLO 205 colon
[10] = tested on: DU-145 prostate
[11] = tested on: K-562 leukemia
[12] = tested on: MDA-MB-231 breast
[13] = tested on: RXF 393 renal
[14] = tested on: SF-268 CNS
[15] = tested on: SF-295 CNS
[16] = tested on: SF-539 CNS
[17] = tested on: UACC-257 melanoma
[18] = tested on: M14 melanoma
[19] = tested on: HCT-15 colon
[20] = tested on: MALME-3M melanoma

| SMILES | growth [1] | growth [2] | growth [3] | growth [4] | growth [5] | growth [6] | growth [7] | growth [8] | growth [9] | growth [10] | growth [11] | growth [12] | growth [13] | growth [14] | growth [15] | growth [16] | growth [17] | growth [18] | growth [19] | growth [20] |
| --- | --- | --- | --- | --- | --- | --- | --- | --- | --- | --- | --- | --- | --- | --- | --- | --- | --- | --- | --- | --- |
| CCOc1ccc2nc(C)cc(Nc3ccc(Br)cc3)c2c1 | 95.8% | 93.9% | 109% | 101% | 105% | 107% | 95.2% | 108% | 95.9% | 110% | 87.6% | 109% | 110% | 108% | 110% | 103% | 103% | 121% | 82.2% | – |
| Cc1ccc2[nH]c(=O)cc(-n3nncc3Cn3c4ccccc4c4ccccc43)c2c1 | 94.1% | 97.6% | 93.4% | 102% | 89.8% | 93.9% | 98.9% | 101% | 116% | 102% | – | 97.6% | – | 86.4% | 98.9% | 94% | 97.5% | 105% | 99% | 93.5% |
| CC(=O)SC1CC(=O)C=C2CCC3C4CCC(=O)OC4(C)CCC3C21C (stereo not given) | 111% | 120% | 106% | 115% | 97.6% | 92.7% | 105% | 101% | 116% | 116% | 103% | – | – | 105% | – | 94.9% | 100% | 97.7% | 106% | 195% |
| Cn1nc(C(F)(F)F)c(-c2ccc(Cl)c(C(F)(F)F)c2)c1-c1ccc(OCc2ccc(Cl)cc2)cc1O | -6.46% (active) | 18.1% | 50.5% | 6.25% (active) | -22.4% (active) | -13.7% (active) | 12.8% | 28.4% | 24.5% | 19% | – | 8.7% (active) | – | 26% | 12.8% | 34.4% | 2.35% (active) | 35.4% | 8.53% (active) | 12.2% |
| COc1cc2c(cc1OC)C(=O)C(CC1CCN(C(=O)Nc3ccc(C)cc3)CC1)C2 (stereo not given) | 100% | 95.7% | 99.1% | 97.3% | 62.5% | 87.8% | 108% | 101% | 110% | 104% | – | 76.7% | – | 96.8% | 96.5% | 92.8% | 119% | 97.5% | 94.5% | 91.1% |
| COc1cc(C#N)cc2[nH]c(=O)oc12 | 104% | 106% | 103% | 110% | 95.5% | 103% | 101% | 98.7% | 105% | 99% | 123% | – | 128% | 100% | 92.4% | 101% | 106% | 102% | 95.6% | 89.8% |
| O=c1nc2sc3nc4ccccc4cc3cc-2s1 | 101% | 106% | 104% | 106% | 125% | 122% | 117% | 103% | 127% | 114% | – | 108% | 117% | 132% | 104% | 101% | 98.8% | 100% | 104% | 116% |
| CC(=O)n1cc(-c2c[nH]c3ccccc23)c(-c2ccc(Cl)cc2)n1 | 76.2% | 83.6% | 66.3% | 82.3% | 79.7% | 74.8% | 93.7% | 78.9% | 92.4% | 96.3% | 94.3% | – | 80.6% | 86.5% | 75.3% | 81.7% | 103% | 76.1% | 80.9% | 87.2% |
| O=C(c1ccccc1)N(C(=S)NCCc1ccc(Cl)cc1)c1ccccc1 | 95.5% | 103% | 103% | 107% | 75.2% | 92.5% | 97.2% | 92.4% | 139% | 79.7% | 58.1% | 112% | – | 96.2% | 113% | 104% | 95.8% | 101% | 86.2% | – |
| COc1ccc(/C=C2\N=C(c3ccccc3)N(c3ccc(-c4nc5ccc(C)cc5s4)cc3)C2=O)cc1 | 87.1% | 60.3% | 99.2% | 89.6% | 82.4% | 67.1% | 70% | 91% | 97.1% | 77.9% | 82.4% | – | 99% | 61.1% | 75.5% | 93.3% | 111% | 98.9% | 82.1% | 94.6% |
| CSc1nc2c(c(=O)[nH]1)N=C1c3ccccc3C(=O)C1C(c1ccccc1)N2 (stereo not given) | 62% | 69.4% | 45.5% | 12.3% | 59.5% | 82.2% | 51.6% | 46% | 33.5% | 75.4% | 34.8% | 82.6% | – | 47.9% | – | 25.6% | 74.5% | 29.4% | 36.8% | 34.8% |
| CCn1c(-c2nonc2Nc2ccc(OC)cc2)nc2ccccc21 | 107% | 105% | 115% | 109% | 134% | 89% | 93.5% | 95.1% | 124% | 113% | 118% | – | 120% | 110% | 132% | 107% | 104% | 104% | 97.7% | 120% |
| COc1ccc(C2Nc3nc(OC)n(C)c(=O)c3N=C3c4ccccc4C(=O)C32)cc1 (stereo not given) | 100% | 106% | 91.1% | 97% | 81.9% | 94.8% | 106% | 98.1% | 104% | 89.2% | 83.8% | 92.2% | – | 81% | 6.96% (active) | 89.8% | 127% | 92.4% | 88.3% | 117% |
| O=C(Nc1ccc(-c2nc3ccc(NC(=O)c4ccc(Cl)cc4)cc3[nH]2)cc1)c1ccc(Cl)cc1 | 56% | 10.4% | 29.2% | 26.3% | 41.2% | -65.6% (active) | 4.64% (active) | -22.8% (active) | -74.3% (active) | 44.1% | -1.36% (active) | -0.679% (active) | -49% (active) | 43.7% | -68% (active) | -68.2% (active) | -15.8% (active) | 2.14% (active) | 32.1% | – |
| CC1=CCC(OC(=O)C(C)(C)CCC(O)(C(=O)OC2(C(C)C)CCC3(C)OC3C2)C(C)C)(C(C)C)CC1 (stereo not given) | -73.2% (active) | -93% (active) | -66.7% (active) | -84.2% (active) | -71.7% (active) | -76.3% (active) | -82.8% (active) | -90.5% (active) | -61.5% (active) | -95.8% (active) | – | -63.1% (active) | -91.2% (active) | -74.5% (active) | -92.2% (active) | -97.3% (active) | -57.6% (active) | -81% (active) | -59.8% (active) | -84.1% (active) |
| Brc1ccc(Nc2nc3ccccc3nc2Nc2ccc(Br)cc2)cc1 | -16.4% (active) | -13.1% (active) | -63.4% (active) | 2% (active) | -25.9% (active) | -54.1% (active) | -6.83% (active) | -30.2% (active) | -96.2% (active) | 14.2% | -20% (active) | -80.4% (active) | -32.9% (active) | 3.08% (active) | -75.6% (active) | -8.61% (active) | -43% (active) | -60.7% (active) | -21% (active) | – |
| COc1ccc(-c2cn[nH]c2-c2cc(OC)c(OC)c(OC)c2)cc1OCc1ccccc1 | 33.2% | 49.1% | 27.7% | 12.2% | 31.4% | -19.7% (active) | 37.7% | 21.5% | 104% | 65.2% | – | 46.1% | – | 27% | -1.63% (active) | -19.8% (active) | 47.6% | 10.7% | 23.7% | 36.6% |
